# Laboratory results reported in PubChem BioAssay.
# The source made the active and inactive calls. Unless noted, how the calls were made is not given here.
# Legend:
# [1] = compounds binding Alexa647 anti-His antibody – biochemical, small-molecule microarray, 635 nm fluorescence, artefact control for SMM control protein annotation, primary screen (AID 1128); conditions: higher = more signal;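 further: score merges feature fluorescence with signal-to-noise for each printed compound spot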
# [2] = tested on: Human papillomavirus type 1a E7 protein (residues 1-88); assay: HPV1a E7 small-molecule binders, primary screen, biochemical, small-molecule microarray, residues 1-88, 635 nm (AID 1129); conditions: small-molecule microarray binding, fluorescence 635 nm; higher = more signal
# [3] = target: Focal adhesion kinase 1 (Homo sapiens) (UniProt Q05397); assay: PTK2 protein binding on printed compound slides – biochemical, small-molecule microarray, 635/667 nm fluorescence, BSA, DTT, primary screen (AID 1130); conditions: 635 nm fluorescence, higher = more signal;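 further: composite of spot emission at 667 nm and signal to noise over triplicate slides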
# Chain of Focal adhesion kinase 1 (Homo sapiens) (Q05397 whole entry, looked up): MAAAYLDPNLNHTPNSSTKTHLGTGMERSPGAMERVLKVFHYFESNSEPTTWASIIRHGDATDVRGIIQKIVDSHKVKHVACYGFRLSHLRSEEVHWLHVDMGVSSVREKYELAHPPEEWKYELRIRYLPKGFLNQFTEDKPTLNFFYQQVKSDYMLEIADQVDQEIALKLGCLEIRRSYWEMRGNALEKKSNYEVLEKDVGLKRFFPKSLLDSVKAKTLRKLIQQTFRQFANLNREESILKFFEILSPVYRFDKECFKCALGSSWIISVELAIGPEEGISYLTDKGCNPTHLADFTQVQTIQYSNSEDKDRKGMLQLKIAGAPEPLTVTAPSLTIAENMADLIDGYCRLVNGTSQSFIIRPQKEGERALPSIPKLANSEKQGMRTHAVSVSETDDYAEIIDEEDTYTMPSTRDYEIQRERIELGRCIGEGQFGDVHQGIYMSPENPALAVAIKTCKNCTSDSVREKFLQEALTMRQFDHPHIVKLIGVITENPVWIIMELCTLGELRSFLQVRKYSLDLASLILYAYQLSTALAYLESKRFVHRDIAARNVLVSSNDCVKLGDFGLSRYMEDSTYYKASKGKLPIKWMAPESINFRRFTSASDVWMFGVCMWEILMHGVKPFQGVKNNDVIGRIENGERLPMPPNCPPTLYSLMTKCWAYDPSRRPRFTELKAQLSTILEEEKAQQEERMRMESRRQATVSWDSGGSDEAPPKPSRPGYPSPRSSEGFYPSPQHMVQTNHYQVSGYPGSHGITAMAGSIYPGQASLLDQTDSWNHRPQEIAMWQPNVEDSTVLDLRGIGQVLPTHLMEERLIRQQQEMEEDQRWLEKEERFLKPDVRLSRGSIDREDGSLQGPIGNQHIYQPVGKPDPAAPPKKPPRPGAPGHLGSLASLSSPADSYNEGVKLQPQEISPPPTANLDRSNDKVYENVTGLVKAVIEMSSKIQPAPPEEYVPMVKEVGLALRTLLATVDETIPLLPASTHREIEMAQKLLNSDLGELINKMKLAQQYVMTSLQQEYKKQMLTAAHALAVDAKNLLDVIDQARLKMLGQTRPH
# [4] = tested on: Fibrinogen (Alexa647-labelled); assay: Alexa647-fibrinogen binding to printed small molecules – biochemical, small-molecule microarray, 635/667 nm fluorescence, artefact control for SMM control-protein annotation, profiling panel (AID 1131); conditions: fibrinogen-A647 binding fluorescence, higher = more signal;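 further: z-score merges 667 nm fluorescence with per-spot signal-to-noise over triplicate slides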
# [5] = target: Follistatin (Homo sapiens) (UniProt P19883); assay: FST protein binding to printed compounds – biochemical, small-molecule microarray, 635/667 nm fluorescence, primary screen (AID 1132); conditions: 635 nm fluorescence, higher = more signal
# Chain of Follistatin (Homo sapiens) (P19883 whole entry, looked up): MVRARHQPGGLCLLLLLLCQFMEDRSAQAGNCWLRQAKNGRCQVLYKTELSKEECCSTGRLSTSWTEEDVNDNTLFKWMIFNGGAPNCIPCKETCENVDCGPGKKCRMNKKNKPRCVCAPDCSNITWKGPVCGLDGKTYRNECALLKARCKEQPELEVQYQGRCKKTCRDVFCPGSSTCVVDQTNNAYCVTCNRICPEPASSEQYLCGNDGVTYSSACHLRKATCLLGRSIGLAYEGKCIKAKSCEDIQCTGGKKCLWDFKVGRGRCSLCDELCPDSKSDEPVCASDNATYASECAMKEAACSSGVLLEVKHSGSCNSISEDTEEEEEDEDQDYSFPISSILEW
# [6] = target: Fibroblast growth factor 2 (Homo sapiens) (UniProt P09038); assay: basic fibroblast growth factor binding to printed compounds – biochemical, small-molecule microarray, 635/667 nm fluorescence, primary screen (AID 1133); conditions: FGF2, fluorescence 635/667, higher = more signal
# Chain of Fibroblast growth factor 2 (Homo sapiens) (P09038 whole entry, looked up): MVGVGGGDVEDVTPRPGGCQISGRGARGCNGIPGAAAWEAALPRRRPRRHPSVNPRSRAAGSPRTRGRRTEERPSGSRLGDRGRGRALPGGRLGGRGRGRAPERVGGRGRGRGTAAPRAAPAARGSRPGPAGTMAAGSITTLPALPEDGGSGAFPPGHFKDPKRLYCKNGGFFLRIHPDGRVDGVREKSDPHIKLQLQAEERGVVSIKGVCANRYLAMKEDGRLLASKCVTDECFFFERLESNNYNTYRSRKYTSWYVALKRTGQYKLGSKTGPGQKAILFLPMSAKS
# [7] = JC-1 mitochondrial potential readout, lung cancer cells – cell-based, A549, JC-1 fluorescence, basal, 24 h, 100 nL, profiling panel (AID 1138); conditions: higher = more signal;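 further: A549 lung adenocarcinoma cells under basal conditions with no added stimulus; test concentration not given here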
# Lefty1 = Lefty1 protein binding to printed compounds – biochemical, small-molecule microarray, 635/667 nm fluorescence, primary screen (AID 1139); conditions: fluorescence 635/667, higher = more signal
# [8] = tested on: wheat germ agglutinin (Triticum aestivum), Alexa647-labelled; assay: Alexa647-WGA lectin binding to printed small molecules – biochemical, small-molecule microarray, 635/667 nm fluorescence, artefact control for SMM control-protein annotation, profiling panel (AID 1140); conditions: WGA-A647 binding, 635 nm fluorescence, higher = more signal;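 further: score merges 667 nm feature emission with signal to noise over triplicate slides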
# [9] = target: Luciferin 4-monooxygenase (Photinus pyralis) (UniProt P08659); assay: inhibition of purified Photinus pyralis luciferase – biochemical, luminescence, purified enzyme, 2006 set, primary screen (AID 1141); conditions: purified firefly luciferase, SteadyGlo luminescence, 30 min; higher = more signal, called active from +8 up or from −8 down;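 further: cell-free assay with purified firefly luciferase at 100 ng per well in PBS; test concentration not given here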
# Chain of Luciferin 4-monooxygenase (Photinus pyralis) (P08659 whole entry, looked up): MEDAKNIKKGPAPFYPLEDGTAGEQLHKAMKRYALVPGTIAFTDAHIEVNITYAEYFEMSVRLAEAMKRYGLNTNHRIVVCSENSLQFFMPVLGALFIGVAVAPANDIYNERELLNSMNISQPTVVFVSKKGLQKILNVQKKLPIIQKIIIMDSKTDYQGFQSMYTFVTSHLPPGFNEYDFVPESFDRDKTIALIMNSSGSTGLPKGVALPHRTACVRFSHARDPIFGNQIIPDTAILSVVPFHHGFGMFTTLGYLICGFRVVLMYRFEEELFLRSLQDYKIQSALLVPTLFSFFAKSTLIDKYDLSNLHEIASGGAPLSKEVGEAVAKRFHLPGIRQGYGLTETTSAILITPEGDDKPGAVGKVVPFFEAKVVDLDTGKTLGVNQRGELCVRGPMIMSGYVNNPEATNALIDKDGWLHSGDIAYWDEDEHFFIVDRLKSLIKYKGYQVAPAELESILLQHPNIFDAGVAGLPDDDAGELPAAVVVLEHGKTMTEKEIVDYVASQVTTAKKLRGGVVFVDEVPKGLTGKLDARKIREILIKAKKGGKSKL
# [10] = tested on: Wnt5a (protein binding on small-molecule microarray); assay: small molecules binding Wnt5a protein – biophysical, small-molecule microarray, 635/667 nm fluorescence, primary screen (AID 1142); conditions: 635 nm fluorescence, higher = more signal;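 further: fluorescence read at 667 nm with signal to noise per printed feature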
# [11] = ATP-based viability of Huh7 replicon cells – cell-based, CellTiter-Glo luminescence, basal, 48 h, cytotoxicity control for HCV replication inhibitor project, primary screen (AID 1143); conditions: higher = more signal, called active from +8 up or from −8 down;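 further: Huh7 hepatoma cells carrying a hepatitis C replication reporter with no stimulus; test concentration not given here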
# [12] = Pseudomonas biofilm growth suppression – PAO1 strain, BacTiter-Glo luminescence, LB-PBS, primary screen (AID 1144); conditions: P. aeruginosa PAO1 biofilm, 12 h, higher = more signal
# [13] = basal CRE-LacZ reporter activity in PC12 – cell-based, unstimulated, primary screen (AID 1145); conditions: no forskolin, luminescence, 4.5 h, higher = more signal, called active from +8 up or from −8 down
# [14] = forskolin-driven CRE-LacZ activity in PC12 – cell-based, CRE-LacZ reporter, forskolin-stimulated, primary screen (AID 1146); conditions: luminescence, 4.5 h, higher = more signal, called active from +8 up or from −8 down;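 further: PC12 cells with 6xCRE LacZ reporter stimulated by forskolin 10 µM; beta-galactosidase reporter signal reflecting CREB driven transcription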
# [15] = target: Streptavidin (Streptomyces avidinii) (UniProt P22629); assay: compounds binding control protein streptavidin – biophysical, small-molecule microarray, 635/667 nm fluorescence, artefact control for SMM compound annotation, primary screen (AID 1147); conditions: higher = more signal;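 further: signal reflects streptavidin binding to arrayed compounds as a control protein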
# Chain of Streptavidin (Streptomyces avidinii) (P22629 whole entry, looked up): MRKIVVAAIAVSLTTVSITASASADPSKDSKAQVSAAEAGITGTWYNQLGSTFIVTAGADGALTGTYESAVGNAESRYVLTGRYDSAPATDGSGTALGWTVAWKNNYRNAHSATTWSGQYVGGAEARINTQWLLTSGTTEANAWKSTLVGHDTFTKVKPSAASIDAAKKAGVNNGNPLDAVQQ
# [16] = probe aInhba binding on compound microarray – biochemical, small-molecule microarray, 635/667 nm fluorescence, primary screen (AID 1148); conditions: higher = more signal;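 further: score merges 667nm spot fluorescence with signal-to-noise for antibody binding to printed compounds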
# Torsin-1A (Homo sapiens) [17] = target: Torsin-1A (Homo sapiens) (UniProt O14656); assay: TOR1A wild-type binding on microarray – cell lysate, small-molecule microarray, lysate, 635/667 nm, primary screen (AID 1149); conditions: COS7 hTOR1A-WT lysate, 635 nm fluorescence, higher = more signal
# Chain of Torsin-1A (Homo sapiens) (O14656 whole entry, looked up): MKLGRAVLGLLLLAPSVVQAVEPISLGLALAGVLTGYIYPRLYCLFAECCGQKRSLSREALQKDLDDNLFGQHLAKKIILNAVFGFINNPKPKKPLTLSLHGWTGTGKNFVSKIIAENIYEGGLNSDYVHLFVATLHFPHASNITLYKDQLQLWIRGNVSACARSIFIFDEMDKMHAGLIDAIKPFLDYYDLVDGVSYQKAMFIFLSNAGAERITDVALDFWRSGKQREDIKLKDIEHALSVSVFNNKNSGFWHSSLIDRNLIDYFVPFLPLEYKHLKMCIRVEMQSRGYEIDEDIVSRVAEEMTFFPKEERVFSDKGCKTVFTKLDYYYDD
# Torsin-1A (Homo sapiens) [18] = target: Torsin-1A (Homo sapiens) (UniProt O14656); assay: torsin A mutant lysate binding on microarrays – cell lysate, small-molecule microarray, COS7 lysate, 635/667 nm fluorescence, primary screen (AID 1150); conditions: COS7 hTOR1A mutant lysate, 635 nm fluorescence, higher = more signal;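 further: score pools 667 nm emission and signal to noise measuring lysate protein binding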
# [19] = tested on: Sonic hedgehog protein (Shh); assay: Sonic hedgehog microarray binding compounds – biochemical, small-molecule microarray, 635/667 nm fluorescence, primary screen (AID 1151); conditions: 635 nm fluorescence, higher = more signal;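 further: Shh protein binding to compounds spotted on small-molecule microarray slides; score combines spot fluorescence intensity with signal-to-noise across triplicate slides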
SMILES,composite z-score [1],composite z-score [2],composite z-score [3],composite z-score [4],composite z-score [5],composite z-score [6],z-score [7],composite z-score (Lefty1),composite z-score [8],z-score [9],composite z-score [10],z-score [11],z-score [12],z-score [13],z-score [14],composite z-score [15],composite z-score [16],composite z-score (Torsin-1A (Homo sapiens) [17]),composite z-score (Torsin-1A (Homo sapiens) [18]),composite z-score [19]
CCN(CC)c1ccc(N2CC=CC34O[C@@H]5C=CCOC(=O)[C@@H]5[C@H]3C(=O)N(CCCCCO)[C@@H]4C2=O)cc1 (stereo not given in full),3.37,-0.959,-0.0973,-1.59,-0.915,-0.551,1.24,-0.439,-0.559,-0.439 (inactive),-0.253,-0.286 (inactive),0.555 (inactive),1.57 (inactive),-0.0409 (inactive),-0.93,-0.186,1.03,1.06,0.146
NC(=O)NCC#Cc1ccc2c(c1)[C@]1(C(=O)N2)[C@H](c2ccc(O)cc2)N2[C@H](c3ccccc3)[C@H](c3ccccc3)OC(=O)[C@H]2[C@@H]1C(=O)N1CCN(c2ncccn2)CC1,1.05,0.855,-0.75,0.486,0.743,-0.0346,-1.1,-0.112,0.297,-1.43 (inactive),0.0724,0.449 (inactive),0.185 (inactive),1.21 (inactive),0.128 (inactive),0.0219,0.181,-0.219,0.412,-0.37
COc1ccc([Si](C)(C)[C@@H]2[C@@H](CCO)O[C@]3(C(=O)N(Cc4ccccc4)c4ccc(N(C=O)c5ccccc5)cc43)[C@H]2C)cc1,1.24,0.0244,-0.205,0.181,1.08,0.614,-0.276,0.497,0.467,-0.301 (inactive),0.155,-5.23 (inactive),-1.1 (inactive),4.18 (inactive),-0.336 (inactive),-0.0047,-0.0762,0.353,0.188,1.26
COC(=O)[C@@]1(Cc2ccc(OC)cc2)[C@H]2c3cc(C(=O)N4CCCC4)n(CCN4CCOCC4)c3C[C@H]2CN1C(=O)c1ccccc1,0.954,1.19,1.75,0.998,0.193,-0.125,0.892,-0.499,0.76,1.12 (inactive),2.64,-0.267 (inactive),0.356 (inactive),0.966 (inactive),1.64 (inactive),2.02,1.75,0.27,1.71,-0.641
C=C[C@@H](C)[C@@H](OC(=O)Nc1ccc(OC)cc1)c1ccc(O)c2ccccc12,0.305,0.52,-0.209,0.521,1.16,1.22,-1.38,0.676,0.449,-5.76 (inactive),-0.124,-5.48 (inactive),-0.901 (inactive),0.758 (inactive),0.999 (inactive),0.0646,-0.154,0.15,-0.0324,1.53
CC(C)(C)OC(=O)CC[C@@]1(C(=O)NCC(O)CO)N=C(c2ccc(OCCCO)cc2)O[C@@H]1c1ccccc1 (stereo not given in full),0.0885,0.913,0.415,0.681,0.392,-0.691,0.477,-0.0491,0.467,-0.962 (inactive),0.0271,0.496 (inactive),-1.15 (inactive),2.06 (inactive),-0.904 (inactive),-0.0256,-0.0361,1.07,1.01,-0.887
COc1cc(NN2C(C(O)c3ccccc3)C=CC3C(=O)N(c4ccccc4)C(=O)C32)cc(OC)c1OC (stereo not given),1.67,1.28,0.707,0.967,0.952,0.444,1.42,0.879,1.39,-2.13 (inactive),0.421,-3.47 (inactive),-0.525 (inactive),0.433 (inactive),-0.557 (inactive),0.148,0.0829,0.179,0.989,0.89
CCCCC(=C=CC[C@H](O)c1ccccc1OCCO)C[C@H](O)c1cc(Cl)cc(Cl)c1O,1.02,0.955,0.305,0.517,0.698,0.28,-0.343,0.249,0.0162,-1.27 (inactive),0.121,-0.433 (inactive),-0.0417 (inactive),7.91 (inactive),1.57 (inactive),-0.18,-0.0471,0.873,0.234,0.66
O=c1cccc(-c2ccccc2)o1,-0.192,-0.377,0.192,-0.468,0.145,-0.417,0.103,-0.57,0.143,0.616 (inactive),-0.299,0.423 (inactive),1.55 (inactive),-0.723 (inactive),0.137 (inactive),-0.386,-0.204,0.0936,0.274,-0.379
CCCC[C@@H]1C[C@H]1[C@@H](NC(=O)c1ccco1)c1ccccc1,-0.172,-1,-0.107,-1.82,-1.64,-2.17,0.542,-1.06,-0.0439,0.771 (inactive),-0.609,-2.87 (inactive),0.0548 (inactive),0.783 (inactive),-0.787 (inactive),-1.27,-0.258,-3.91,-1.3,-1.88
[N-]=[N+]=NCc1ccccc1C[C@]1(C(=O)NCC(O)CO)COC(c2ccc(OCCCO)cc2)=N1 (stereo not given in full),1.41,1.2,1.98,0.0694,0.831,-0.0586,1.18,-0.683,0.964,-0.0644 (inactive),0.956,-1.57 (inactive),0.305 (inactive),1.12 (inactive),-1.08 (inactive),1.43,0.435,0.842,2.3,-1.03
